Among the data in ChEMBL document CHEMBL1157539, “Thousands of chemical starting points for antimalarial lead identification” (Nature, 2010) are Inhibition values, retold here.

What all share (assay type): functional
The subject of assay [1] is Plasmodium falciparum. The assay can be described thus: GSK_TCMDC: Inhibition of Plasmodium falciparum 3D7 in whole red blood cells, using parasite LDH activity as an index of growth. Test compounds present at 2uM.
For assay [2], the system named is Plasmodium falciparum. The assay can be described thus: GSK_TCMDC: Inhibition of Plasmodium falciparum Dd2 in whole red blood cells, using parasite LDH activity as an index of growth. Test compounds present at 2uM.
In assay [3] the test system is HepG2. The assay can be described thus: GSK_TCMDC: Percent inhibition of human HepG2 cell line. Test compounds present at 10uM.

Take `CCCCCCNC(=N)c1ccc2[nH]c(-c3ccc(O)cc3)nc2c1.Cl`: the Inhibition – broadly, the percentage by which the read-out fell short of the control – in assay [1] worked out at 100%; in assay [2], 99%; in assay [3], 0%.
With `O=C(c1ccc(-c2ccc(-c3nc4cc(C(F)(F)F)ccc4[nH]3)s2)cc1)N1CCCCC1CN1CCC(O)C1` (stereo unspecified), the Inhibition came out at 92% in assay [1], 80% in assay [2] and 90% in assay [3].
For `Cc1ccccc1C1CCN(C2CCC(NC(=O)c3ccc4c(c3)-c3nocc3C(C)O4)CC2)CC1` (stereo unspecified), the Inhibition was found to be 88% in assay [1], 37% in assay [2] and 68% in assay [3].
On to `COCC(C)n1c(C)cc(C(=O)CSc2nnc(Nc3ccccc3)s2)c1C` (stereo unspecified), for which the Inhibition in assay [1] was found to be 97%; in assay [2], 98%; in assay [3], 0%.
On to `CCn1c(-c2nonc2N)nc2c(-c3cccc(Cl)c3)ncc(OCCCNCCc3c[nH]cn3)c21.O=C(O)C(F)(F)F`, for which the Inhibition in assay [1] came out at 100%; in assay [2], 98%; in assay [3], 16%.
The matching figures for `COc1ccc2ncc(OC)c(CCN3CC[C@@H](NCc4ccc5c(n4)NC(=O)CS5)[C@H](O)C3)c2n1`: 94%, 99% and 21%.
Consider `O=C(O)C(F)(F)F.OC1(c2ccccc2)CCN(Cc2cccc(-c3c[nH]c4nc(NC5CCCC5)ncc34)c2)C1` (stereo unspecified), for which the Inhibition came out at 92% in assay [1], 31% in assay [2] and 42% in assay [3].
On to `CCc1cc2c(O)c([N+](=O)[O-])c(=O)oc2cc1OCCCCCOc1cc2oc(=O)c([N+](=O)[O-])c(O)c2cc1CC`, for which the Inhibition in assay [1] was 99%; in assay [2], 0%; in assay [3], 11%.
`COC(=O)C1(NC(=O)c2ccc(-n3nc(C)c(-c4ccccc4)c3N)cc2)CCCC1`: the values for the Inhibition in assay [1], in assay [2] and in assay [3] were 96%, 81% and 9%, respectively.
Turning to `CCN(CCCN1CCCCC1)c1cc(C)nc(Nc2cccc(OC(F)(F)F)c2)n1.O=C(O)C(F)(F)F`, the Inhibition is given as 100% in assay [1], 99% in assay [2] and 32% in assay [3].
The matching figures for `O=C(Nc1ccc(Cn2ncc(N3CCCNCC3)c(Cl)c2=O)cc1)Nc1ccc(F)cc1[N+](=O)[O-]`: 90%, 0% and 11%.
For `CCN(CC)CCOc1ccc(C(O)(C#CC(O)(c2ccc(C)cc2)c2ccc(OCCN(CC)CC)cc2)c2ccc(C)cc2)cc1` (stereo unspecified), the Inhibition in assay [1] turned out to be 97%; in assay [2], 98%; in assay [3] it was 94%.
The matching figures for `O=c1sn(-c2csc3ccccc23)c2ccccc12`: 94%, 54% and 14%.
The matching figures for `CCc1c(CCNCCCCCCNCCc2ccc([N+](=O)[O-])cc2)ccc(OC)c1OC.Cl`: 100%, 2% and 35%.
The matching figures for `NC1CCN(Cc2ccc(-c3ccc(-c4nc5cc(F)ccc5[nH]4)cc3)cc2)C1.O=C(O)C(F)(F)F` (stereo unspecified): 98%, 99% and 41%.
Consider `COc1ccc(CNC2CCN(C)CC2)cc1-c1cccc(S(=O)(=O)NCc2ccccc2)c1.O=C(O)C(F)(F)F`, for which the Inhibition in assay [1] is reported as 100%; in assay [2] it was 7%; in assay [3], 43%.
For the molecule `Cc1cccc(NC(=O)c2cnc(N3CCN(c4ccncc4)CC3)c(Cl)c2)c1.O=C(O)C(F)(F)F`, the values for the Inhibition in assay [1], in assay [2] and in assay [3] were 100%, 54% and 36%, respectively.
As for `Oc1cc(NC[C@H]2CCC[C@@H]2NCc2cc(Br)cc(Br)c2)nc2ccccc12`, the figures for the Inhibition in assay [1], in assay [2] and in assay [3] were 100%, 45% and 21%, respectively.
Take `Cc1ccc(C)c(NC(=O)CC2C(=O)N(c3ccccc3)C(=S)N2Cc2ccco2)c1` (stereo unspecified): the Inhibition turned out to be 100% in assay [1], 99% in assay [2] and 9% in assay [3].
The matching figures for `O=[N+]([O-])c1cccc(/C=N/Nc2ccnc3cc(F)ccc23)c1`: 100%, 100% and 4%.
In the same order, the values of `Oc1ccc(-c2ccccc2)cc1CN1CCCCCC1` are 95%, 85% and 6%.
In the case of `CCN1CCC(N2CCC(C(=O)Nc3cccc(-c4cccc(Cl)c4)c3)CC2)CC1`, the Inhibition is 91% in assay [1], 82% in assay [2] and 54% in assay [3].
Consider `CCN(CC)/C(=N/C(=N)NCc1ccc(Cl)cc1)NCCCCCCN/C(=N\C(=N)NCc1ccc(Cl)cc1)N(CC)CC`, for which the Inhibition is 100% in assay [1], 100% in assay [2] and 18% in assay [3].
Turning to `O=C(Nc1ccc(Cl)c(C(F)(F)F)c1)c1ccc(Cl)c([N+](=O)[O-])c1`, the Inhibition in assay [1] came out at 87%; in assay [2], 18%; in assay [3], 20%.
The matching figures for `N#CCCN1CCN(Cc2cccc(-c3ccc(-c4nc5ccccc5[nH]4)cc3)c2)CC1.O=C(O)C(F)(F)F`: 93%, 20% and 18%.
In the same order, the values of `Cl.O=C(Nc1ccccc1Br)N[C@@H]1CCN(c2ccnc3ccccc23)C1` are 91%, 90% and 25%.
In the same order, the values of `CCNC(C)(C)CN(Cc1ccc(-c2ccc(C(F)(F)F)cc2)cc1)C(=O)Cn1c(SCc2ccc(F)cc2)nc(=O)c2c1CCC2.O=C(O)C(O)C(O)C(=O)O` are 95%, 94% and 99%.
